High-throughput results as filed in PubChem BioAssay.
tim23-1 inh: growth inhibitors of tim23-1 mutant yeast. S. cerevisiae tim23-1 growth, BacTiter-Glo luminescence, 24 h. inhibition, % at 20 µM. actives 1.3% (n = 330,000);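 active = growth inhibition of the mutant yeast at or above 50%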;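 also: temperature-sensitive mutant grown at 25 °C; plate controls were DMSO-treated mutant yeast for no effect and medium wells lacking yeast for full effect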
NALP1 inh: NALP1 inhibition; S. cerevisiae NALP1/ASC/caspase-1 growth, X-gal OD620, 72 h; inhibition, % at 10 µM; actives 0.61% (n = 280,000); in the data active = inhibition mostly above about 24%, no sharp cut-off; inactive = mostly below about 32%
V-ATPase pHluor: yeast V-ATPase proton transport regulation by pHLuorin. S. cerevisiae, pHLuorin cytosolic pH fluorescence. actives 0.37% (n = 350,000). response, % at 10 µM; in the data active = response mostly above about 7.3%, no sharp cut-off; inactive = mostly below about 5.4%; also: actives read high
tim10-1 inh: growth inhibitors of tim10-1 mutant yeast | actives 2.2% (n = 330,000) | S. cerevisiae tim10-1 ts strain growth, BacTiter-Glo, 24 h | inhibition, % at 20 µM;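 active = inhibition of at least 40%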;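 also: mutant grown at 25 °C; 0% = DMSO wells with yeast and 100% = wells holding no yeast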
TIM10 inh: inhibits growth of TIM10 yeast strain; S. cerevisiae TIM10 strain growth, BacTiter-Glo luminescence, 24 h; inhibition, % at 10 µM; actives 1.4% (n = 330,000);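 active = inhibition of 40% or more at the single tested concentration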;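 also: wild-type TIM10 isogenic control strain grown at permissive 25 °C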
NLRP3 yeast inh: inhibitors of NALP3 inflammasome in yeast. Yeast reconstituted NLRP3/ASC/caspase-1, beta-gal luminescence, 24 h. inhibition, % at 10 µM. actives 0.39% (n = 330,000);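 active = inhibition of 50% or more; inactive = inhibition below 50%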;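 also: plate controls were induced DMSO wells for no effect and uninduced yeast grown without galactose for full effect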
tim10-1 confirm: confirmation of tim10-1 mutant yeast growth inhibitors. shares compounds with tim10-1 inh. S. cerevisiae tim10-1 ts strain growth, BacTiter-Glo, 24 h. inhibition, % at 20 µM. actives 56% (n = 7,400);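 active = inhibition of yeast growth at or above a set limit in either of two repeat tests at 20 µM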;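 also: tim10-1 mutant grown at permissive 25 °C to find synthetic lethal compounds; 0% = DMSO yeast wells and 100% = medium wells without yeast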
TIM10 conf: confirmation of TIM10 yeast growth inhibitors; shares compounds with TIM10 inh; S. cerevisiae tim10 strain growth, BacTiter-Glo luminescence, 24 h; inhibition, % at 10 µM; actives 63% (n = 4,600);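 active = inhibition of yeast growth at or above a set limit in either of two replicates at 10 µM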;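 also: this counterscreen used the strain with wild-type TIM10; 0% = yeast with DMSO and 100% = medium wells lacking yeast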
Starred values were filed as active, the others as inactive; · = no result given. Rows were chosen to be rich in hits. Some 4.2% of all compounds tested hit in one or more screens of this group.

SMILES	tim23-1 inh	NALP1 inh	V-ATPase pHluor	tim10-1 inh	TIM10 inh	NLRP3 yeast inh	tim10-1 confirm	TIM10 conf
c1ccc(Nc2cc(-c3ccccc3)nc3ncnn23)cc1	35	21	0	48*	57*	14	43*	48*
O=C(C#Cc1ccccc1)c1ccc([N+](=O)[O-])cc1	-95	-3	12*	43*	55*	-40	9	-25
Cc1cc(Br)c(Cl)cc1NC(=O)CN1C(=O)C2C3CC(c4ccccc4)C(C3)C2C1=O (centres undefined)	35	14	-2	52*	52*	15	43*	5
CNC(=S)N/N=C(\C)c1ccccc1	16	11	-4	22	18	6	·	·
CCC(=O)Nc1ccc(C(=O)NNC(=O)c2cc([N+](=O)[O-])cc([N+](=O)[O-])c2)cc1	26	2	-1	30	-7	30	·	·
CCn1nc(C)cc1-c1nnc(Sc2ncc([N+](=O)[O-])s2)n1C	8	24	-1	66*	50*	24	72*	55*
O=C(COC(=O)c1ccc(F)cc1)NCCc1ccc(F)cc1	30	14	3	9	13	10	·	·
O=C(NC(=S)Nc1ccccc1N1CCOCC1)c1cccc([N+](=O)[O-])c1	41	11	-1	44*	44*	16	35*	43*
O=Cc1ccc2cccnc2n1	6	16	3	16	-5	-16	·	·
Cc1cc(C)n(CCNC(=O)c2cc(COc3ccc(F)cc3Cl)on2)n1	31	1	0	33	30	15	·	·
COc1cc2c(cc1OC)C(c1ccc(-c3cc(Cl)ccc3Cl)o1)=NCC2	-2	8	-3	46*	45*	8	43*	46*
CC(C)CNC(=O)c1cccc(NC(=O)Cc2ccc(Br)cc2)c1	3	34	6	11	-8	9	·	·
O=C(COC(=O)c1ccc(NS(=O)(=O)c2cccs2)cc1)NCc1ccco1	-20	·	0	-15	-7	10	·	·
O=Cc1coc2c(ccc3ccccc32)c1=O	44	18	·	41*	58*	10	34*	78*
CC(Sc1nnc(-c2ccco2)n1C)C(=O)NC1CCCC1 (centres undefined)	-5	·	0	-4	-1	8	·	·
CC(=O)C(Sc1ccc2nnc(-c3ccc(C)cc3)n2n1)C(C)=O	29	·	1	16	-4	13	·	·
CC[C@@H]1CC=C[C@H]2[C@H]1C(=O)N(Cc1ccccc1)[C@H]2c1ccc2ccccc2c1	43	6	·	41*	45*	3	26	38*
Cc1cccc(C(=O)Nc2cccc(C(=O)N/N=C/c3ccncc3)c2)c1	10	5	-4	12	5	14	·	·
O=[N+]([O-])c1cccc(NC(=S)NCCc2ccccc2)c1	32	9	-1	47*	46*	3	30*	17
CC(C)S(=O)(=O)c1csc(NC(=O)Nc2cc(Cl)ccc2Cl)c1Cl	21	-1	1	42*	47*	0	28	41*
Cc1ccccc1-n1sc2cc(F)ccc2c1=O	41	20	3	40*	49*	24	38*	70*
CCOc1ccc(OCC)c(S(=O)(=O)N2CCCCC2)c1	23	0	5	24	24	-9	·	·
C[C@H]1CCC[C@]2(C)C[C@H]3OC(=O)C(CN4CCCCCC4)[C@H]3C=C12 (some centres undefined)	44	13	3	44*	42*	25	41*	49*
OCC1(Cc2ccccc2)CCCN(Cc2cnn(-c3ccccc3)c2)C1 (centres undefined)	-7	-12	2	3	15	26	·	·
O=C(NC(=O)c1c(F)cccc1F)Nc1cccc(Oc2ncc(Cl)cn2)c1	·	·	-1	·	·	·	·	·
SMILES	tim23-1 inh	NALP1 inh	V-ATPase pHluor	tim10-1 inh	TIM10 inh	NLRP3 yeast inh	tim10-1 confirm	TIM10 conf
C=CCc1cccc(CNc2nc3ccccc3n2CCC)c1O	40	9	0	42*	45*	12	14	36*
COc1cccc(-c2cc(C(=O)N3CCN(Cc4ccccc4)CC3)no2)c1	30	-24	-3	44*	42*	15	30*	46*
CC(C)(C)c1ccc(C(=O)NC(=S)N2CCCCCC2)cc1	47	6	-1	38	38	34	·	·
O=[N+]([O-])CC(c1ccc(F)cc1)c1c[nH]c2ccccc12 (centres undefined)	44	-1	2	51*	43*	-8	66*	60*
Cc1cc(C)cc(NC(=S)NC(=O)Cc2ccccc2)c1	47	·	-6	44*	40*	23	30*	40*
COc1ccccc1N1CCN(Cc2ccc(O)c3ncccc23)CC1	31	-10	0	42*	50*	46	23	35*
Cc1nn(-c2ccc(F)cc2)c2sc(C(=O)O)cc12	8	11	-2	14	7	4	·	·
Cc1nnc(Nc2ccccn2)c2ccccc12	46	5	2	66*	85*	32	71*	83*
COC(=O)CCN(Cc1ccccc1)S(=O)(=O)c1ccccc1Br	43	·	-3	15	-15	·	·	·
COc1ccc(/C=N/NC(=O)CC(=O)N/N=C/c2ccc(OC)cc2)cc1	-3	-5	-1	16	2	3	·	·
O=C(COC(=O)Cc1c[nH]c2ccccc12)Nc1cccc2ccccc12	4	17	-2	6	-4	7	·	·
COc1ccccc1N1CCN(C(=O)CSc2nc3ccccc3[nH]2)CC1	4	-7	-5	11	-8	14	·	·
O=C(Nc1nnc(CC2=CCCCC2)s1)c1cccs1	30	10	-2	47*	72*	19	42*	-27
O=C1CC(N2CCN(c3ccc(Cl)cc3)CC2)C(=O)N1c1ccccc1 (centres undefined)	11	8	0	-12	-9	20	·	·
N/C(=N\OC(=O)c1cccc(Br)c1)c1ccc(Br)cc1	13	4	-5	-31	4	17	·	·
CCN(CC)C(=O)C1CCCN(C(=O)CCn2nnnc2CN2CCOCC2)C1 (centres undefined)	-6	4	4	-8	0	-2	·	·
CCc1c(C)c2c(C)nn(-c3ccccc3)c2oc1=O	-1	-95	5	55*	42*	12	54*	21
